Source: PubChem (National Center for Advancing Translational Sciences (NCATS))
In the library only some 0.55% were active in any assay of this set; here they are far more common.
EPAC1 ag: activates human EPAC1 exchange factor. O95398. EPAC1 agonist qHTS, biochemical assay; response scale: 100% = response to 6.5 mM cAMP. Potency, µM (series often up to 154 µM), without a hit: at the top dose activation, most hits filed as activators. 360,000 compounds, 0.073% hits. AID 720707; also: nearly all actives have a fitted effect of over 60% in size
Target sequence (O95398 whole entry, looked up): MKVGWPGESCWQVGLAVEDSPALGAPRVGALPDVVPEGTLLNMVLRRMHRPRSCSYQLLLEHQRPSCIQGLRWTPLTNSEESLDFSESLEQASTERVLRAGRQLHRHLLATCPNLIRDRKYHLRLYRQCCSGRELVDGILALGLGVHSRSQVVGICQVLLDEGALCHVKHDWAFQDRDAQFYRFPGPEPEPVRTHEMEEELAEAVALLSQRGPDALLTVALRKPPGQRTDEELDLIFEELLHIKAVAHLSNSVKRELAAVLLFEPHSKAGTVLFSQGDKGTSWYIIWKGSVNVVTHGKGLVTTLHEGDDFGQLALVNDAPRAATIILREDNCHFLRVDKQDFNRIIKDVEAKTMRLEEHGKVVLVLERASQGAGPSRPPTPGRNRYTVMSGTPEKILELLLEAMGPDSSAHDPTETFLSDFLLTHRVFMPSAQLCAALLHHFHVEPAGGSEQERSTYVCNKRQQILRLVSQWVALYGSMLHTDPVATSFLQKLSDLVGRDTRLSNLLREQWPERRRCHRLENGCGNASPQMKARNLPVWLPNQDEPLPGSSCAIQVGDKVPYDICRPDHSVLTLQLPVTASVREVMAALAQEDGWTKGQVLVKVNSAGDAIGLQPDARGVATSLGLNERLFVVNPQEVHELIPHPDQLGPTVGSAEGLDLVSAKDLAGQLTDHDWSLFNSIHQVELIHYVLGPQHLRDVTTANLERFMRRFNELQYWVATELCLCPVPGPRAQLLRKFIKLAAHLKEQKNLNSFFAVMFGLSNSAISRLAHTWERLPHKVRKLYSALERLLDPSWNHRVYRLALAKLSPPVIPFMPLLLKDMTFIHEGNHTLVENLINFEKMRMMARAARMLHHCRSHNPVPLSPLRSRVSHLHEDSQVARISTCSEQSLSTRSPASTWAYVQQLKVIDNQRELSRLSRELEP
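Multi-concentration qHTS readout: loss of Rap1B-bound BODIPY-GDP fluorescence driven by 100 nM EPAC1 with excess GDP (50 uM), monitored kinetically at room temperature; agonist response expressed relative to 6.5 mM cAMP.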
USP1 inh: inhibitors of human USP1/UAF1 deubiquitinase. O94782. recombinant USP1/UAF1, Ub-Rhodamine cleavage fluorescence. Potency, µM (titrated, usually from 57.1 µM), without a hit: at the highest dose activity change, negative = inhibition, actives largely listed as inhibitors. 390,000 compounds, 0.23% hits. AID 743255; also: % is scaled to controls: 0 for no effect and ±100 for the full control effect; nearly all actives have a fitted effect of over 60% in size
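1 nM enzyme complex + cpd, 15 min RT; start with Ub-Rho 150nM final; kinetic fluorescence ex 480/em 540, 6 reads q60 s. Buffer 50mM HEPES pH 7.8, 0.5mM EDTA, 0.1 mg/ml BSA, 1mM TCEP, 0.01% Tween-20.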
GLP1R cytotox: cytotoxicity counter-screen for GLP-1 receptor inverse agonists; HEK293 cAMP-luciferase reporter cells, luminescence, 24 h; Potency, µM (top dose mostly 38.3 µM), without a hit: top-dose activity change, negative = inhibition, hits mostly inhibitors; 410,000 compounds, 0.13% hits; AID 624418;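 also: loss of luciferase light is scored as toxicity; % is scaled to controls: 0 for no effect and ±100 for the full control effect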
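Here, cytotoxicity is scored as loss of luminescence. The MLSMR collection was tested on cells seeded in medium containing 10% Nu serum, with a 24 hr compound exposure preceded by 12 hours of culture.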
EPAC2 antag: blocks human EPAC2 exchange factor | 360,000 compounds, 0.18% hits | Q8WZA2 | AID 720708 | EPAC2 GEF exchange of Rap1B-BODIPY-GDP, fluorescence | Potency, µM (titrated, usually from 114 µM), for inactives: at the highest dose activity, negative = inhibition, hits mostly inhibitors; also: % is scaled to controls: 0 for no effect and ±100 for the full control effect; nearly all actives have a fitted effect of over 45% in size
EPAC1 antag: blocks human EPAC1 exchange factor; O95398; EPAC1 GEF assay, Rap1b-BODIPY-GDP exchange fluorescence; Potency, µM (titrated, usually from 115 µM), without a hit: at the highest dose activity change, negative = inhibition, actives largely listed as inhibitors; 360,000 compounds, 0.14% hits; AID 720709;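 also: plate controls were vehicle for no effect and positive control for full effect; nearly all actives have a fitted effect of over 50% in size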
EPAC2 agonist: EPAC2 (human) agonism; Q8WZA2; EPAC2 activation, biochemical qHTS; response scale: 100% = 6.5 mM cAMP response; Potency, µM (top dose mostly 154 µM), for inactives: at the highest dose activation, hits mostly activators; 360,000 compounds, 0.079% hits; AID 720711; also: nearly all actives have a fitted effect of over 50% in size
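Fluorescence exchange assay: 100 nM EPAC2 with 250 nM RAP1B-BODIPY-GDP and 50 uM GDP; compounds tested as a concentration-titration series (qHTS). Loss of Rap1-bound BODIPY-GDP fluorescence read at 480/540 nm; data normalized to 6.5 mM cAMP.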
Active calls of the source: *; ? = inconclusive; . = no result shown; [ ] = remark or other dose. Calls follow the shape of the dose curve; as a rule, active = well fitted curve in the direction sought with a large enough effect; inconclusive = small, poorly fitted or top-dose-only effect, or another doubt; inactive = no such curve, though single readings can be large; an effect the other way counts as inactive or inconclusive. Potency is read from the fitted curve at half-maximal effect.

SMILES | EPAC1 ag | USP1 inh | GLP1R cytotox | EPAC2 antag | EPAC1 antag | EPAC2 agonist
CC1CCC(C(C)C)C(OC(=O)Cn2c(-c3ccc(Cl)cc3)[n+](C)c3ccccc32)C1 (centres undefined) | 0% | -13% | 10µM* | -1% | -13% | 2%
COc1cccc(-c2ccc(C#N)c(OC(=O)c3c(Cl)cccc3Cl)n2)c1 | 3% | -19% | -3% | 0% | 7% | 2%
CC(=O)c1ccc(NC(=O)c2ccc3c(c2)N(Cc2cccc(Cl)c2)C(=O)c2ccccc2S3(=O)=O)cc1 | . | ? | -7% | . | . | .
Cc1ccc(C)c(S(=O)(=O)Nc2cc(SCC(=O)O)c(O)c3ccccc23)c1 | 21% | ? | -27% | -6% | ? | 4%
CCOC(=O)c1c(NC(=O)c2ccccc2Cl)sc2c1CCCC2 | . | ? | 16% | . | . | .
CCn1c2ccccc2c2cc(NC(=O)c3ccc(=O)oc3)ccc21 | 19% | ? | 5% | 25% | 12% | 100µM*
Cc1nc2ccc(S(=O)(=O)N(C)CC(=O)Nc3cccc(C(F)(F)F)c3)cc2s1 | . | -25% | -1% | . | . | .
Cc1ccc(C)c(N2CCN(CCCNC(=O)Cn3cccc3C(=O)c3ccccc3C)CC2)c1 | -12% | -8% | 10µM* | ? | -19% | -11%
Cc1nc2ccc(S(=O)(=O)N(CC(=O)Nc3cccc(F)c3)Cc3ccccc3)cc2s1 | . | -25% | -7% | . | . | .
O=C(Nc1ccc(F)cc1F)c1ccc(-n2cnnc2)cc1 | . | -11% | -13% | . | . | .
O=c1c(-c2c(O)cc(O)c3c(=O)cc(-c4ccc(O)cc4)oc23)c(-c2ccc(O)cc2)oc2cc(O)cc(O)c12 | -16% | 3% | -7% | 5% | 56µM* | 14%
CCOC(=O)COc1ccc(Br)cc1/C=C/c1[nH]c(=O)[nH]c(=O)c1[N+](=O)[O-] | -5% | -17% | ? | -5% | 32µM* | 2%
COC(=O)c1ccccc1NC1=C/C(=N\S(=O)(=O)c2cccs2)c2ccccc2C1=O | -1% | 4µM* | ? | 3% | -1% | 8%
Cc1c(C(=O)N(C)Cc2ccccc2)sc2nc(-c3ccc(F)cc3)cn12 | . | -13% | ? | . | . | .
COc1ccc(S(=O)(=O)N2CCOC23CCN(S(=O)(=O)c2cccs2)CC3)cc1 | 56µM* | -18% | 0% | 4% | -4% | -1%
COc1cc(N)c(C(=O)c2nccc3cc(OC)c(OC)cc23)cc1OC | 9% | -9% | -1% | 8% | 3% | 5%
COc1ccc2cc(CCC(C)=O)ccc2c1 | -10% | ? | -10% | 28µM* | -10% | 6%
COc1cccc(C(=O)Nc2cc(C(=O)NCCc3ccccc3)ccc2Cl)c1 | 4% | -15% | -4% | 1% | 1% | -3%
CC(C)(C)C1CCc2c(sc(NC(=O)CCC(=O)O)c2C(=O)Nc2ccccc2C(F)(F)F)C1 (centres undefined) | . | ? | 1% | . | . | .
C#CC(c1ccccc1)(c1ccccc1)n1ccnc1 | 10% | ? | -14% | ? | 23% | 6%
N#Cc1c(-c2cccs2)nc(SCc2ccc(Cl)cc2)[nH]c1=O | -3% | ? | 22% | 50µM* | 89µM* | -9%
COC1=C(Br)C(=O)c2ncccc2C1=O | 3% | 0.89µM* | ? | 8.9µM* | ? | 9%
CN(C)CCNC(=O)C(=O)Nc1ccc2c(c1)N(S(=O)(=O)c1cccs1)CCC2 | 12% | -6% | 4.5µM* | -2% | -14% | -2%
Cc1ccc(NS(=O)(=O)c2cccc3cccnc23)c(Br)c1 | 6% | -13% | -4% | -17% | -6% | 9%
O=C(CCCN1C(=O)/C(=C\c2cccs2)SC1=S)NNC(=O)c1ccncc1 | -4% | -7% | ? | 0% | -5% | 9%
SMILES | EPAC1 ag | USP1 inh | GLP1R cytotox | EPAC2 antag | EPAC1 antag | EPAC2 agonist
COCCNC(=S)N/N=C(\C)c1cc2ccccc2o1 | 6% | -8% | 7.9µM* | -4% | -20% | 0%
Clc1ccccc1C1CC(c2ccccc2)=Nc2ccccc2N1 (centres undefined) | 9% | 50µM* | 5% | -23% | 17% | 7%
CCOc1cc(/C=C2\CN(C)C/C(=C\c3ccc(O)c(OCC)c3)C2=O)ccc1O | -18% | -27% | ? | 6% | ? | -5%
COc1ccccc1C(=O)OCc1cc(=O)n2nc(C3CC3)sc2n1 | . | ? | 4% | . | . | .
O=C(Nc1cc(S(=O)(=O)N2CCCCC2)ccc1O)c1ccccc1NS(=O)(=O)c1ccc(F)cc1 | 4% | -3% | ? | ? | ? | 2%
C=CCNC(=S)N/N=C/c1ccc(C)c([N+](=O)[O-])c1 | -1% | -7% | 7.9µM* | 0% | -5% | 9%
CCc1cc2c(cc3c(=O)n(CC(=O)NCCc4ccc(OC)cc4OC)nc(CC)n32)s1 | . | ? | -2% | . | . | .
Cc1ccccc1Nc1cc2ccccc2c(=O)[nH]1 | 11% | 1µM* | -5% | ? | ? | 20%
O=C(C1=NN(c2ccccc2)C2C(=O)N(c3ccc(Cl)cc3)C(=O)C12)c1ccccc1 (centres undefined) | 17% | -25% | 38% | 23% | 17% | 14%
CCCCCc1c2c(cc(O)c1C(=O)O)OC(=O)c1c(cc(OC)cc1C(=O)CCCC)O2 | -11% | ? | ? | 50µM* | 50µM* | -6%
O=C1NC(c2cccc3ccccc23)Nc2ccccc21 (centres undefined) | 3% | ? | ? | -4% | 3% | -3%
N#C/C(=N\Nc1ccc([N+](=O)[O-])cc1)C(=N)N1CCOCC1 | -3% | -11% | ? | 1% | 12% | -1%
CC(C)C(=O)NC(c1ccccc1)c1cc([N+](=O)[O-])c2cccnc2c1O (centres undefined) | 18% | -13% | ? | -12% | 56µM* | 15%
COc1ccc(N(C(=O)c2ccco2)S(=O)(=O)c2ccc(F)cc2)cc1 | 14% | -6% | -16% | 6% | 10% | 9%
O=C(Cc1ccc(Cl)cc1)Oc1cccc2cccnc12 | -2% | -13% | 2.5µM* | 12% | 18% | 0%
